Source: PubChem (several laboratories)
LGR2 antag – inhibitors of bursicon-induced Drosophila LGR2 receptor cAMP signaling. HEK293 LGR2, CRE-luciferase, bursicon-stimulated, 4 h. inhibition, % at 9.99 µM. 0.35% of 380,000 active. AID 720647;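 active = drop in luminescence signal, shown as inhibition above about 50% in the replicate tests, limit read from the data, passing the limit was not always enough; inconclusive = probably only some replicates passing the limit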;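 note: agonist challenge used bursicon conditioned medium at about half maximal strength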
CF NFkB block – cystic fibrosis NF-kB activation inhibition | KKLEB NF-kB-GFP reporter, PAF-induced, GFP fluorescence overnight | inhibition, % at 5 µM | 0.86% of 360,000 active | AID 588850;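 active = at least 50% inhibition at 5 µM, scaled per plate between neutral and stimulator controls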;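 note: PAF is a Pseudomonas aeruginosa culture filtrate used as stimulus; plate controls were PAF-stimulated DMSO wells for no effect and unstimulated DMSO wells for full effect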
Shn3 inh set2 – inhibitors of Schnurri-3 3'UTR reporter in osteoblasts | 0.52% of 360,000 active | AID 588674 | inhibition, % at 12.5 µM | Clone20 osteoblast Shn3 3'UTR firefly luciferase, 24 h;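 active = mean inhibition of at least 75% with every replicate also reaching 75%; inconclusive = mean inhibition at least 75% but some replicate below; inactive = mean inhibition below 75%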;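 note: 0% = median of neutral control wells and 100% = pilot-screen positive control compound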
PAX8 reporter – lowers PAX8-driven luciferase in RMG-I cells. RMG-I TPO-luciferase reporter, SteadyGlo, 24 h. inhibition, % at 12.6 µM. 1.2% of 360,000 active;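 active = mean replicate inhibition at least 60% with every replicate also reaching 60%; inconclusive = only one of the two criteria is met; inactive = mean below 60% and not all replicates reaching 60%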;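 note: luciferase light reporting Pax8 driven TPO promoter activity; plate controls were median of neutral control wells for no effect and mitoxantrone controls for full effect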
EWS-Fli block – blocks EWS/Fli oncoprotein-driven transcription. A673 NR0B1-luciferase reporter, viability-normalised. inhibition, % at 12.6 µM. 0.67% of 350,000 active. AID 651661;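 active = mean inhibition of at least 50% after viability correction, with every replicate also passing that limit; inconclusive = mean reaches 50% but only one of two replicates passes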;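 note: firefly luciferase signal divided by Alamar Blue viability fluorescence both relative to DMSO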
KKLEB cytotox – CF airway cell cytotoxicity counter-screen; KKLEB CF airway cells viability, ATPlite luminescence, overnight; hits give low values; cells stimulated with P. aeruginosa culture filtrate; activity change (cytotoxicity), % at 5 µM; 0.36% of 360,000 active; AID 602141;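 active = corrected activity change at or below -50% at 5 µM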
* hit, by the source's call; ? = inconclusive; · = not tested or not shown; ! = not confirmed by another sample. The list is not random: actives were taken first. Their share in the collection is about 2%.

SMILES	LGR2 antag	CF NFkB block	Shn3 inh set2	PAX8 reporter	EWS-Fli block	KKLEB cytotox
CCn1c(C)nc2cc(-c3nc4n(n3)Cc3ccccc3-4)ccc21	·	-2	97*	·	·	-88*
C[C@@H]1CCCCO[C@H](CN(C)Cc2ccc(Cl)c(Cl)c2)[C@@H](C)CN([C@H](C)CO)C(=O)c2cc(NC(=O)Nc3ccc(F)cc3)ccc2O1	-17	·	·	22	0	·
Cc1ccc(NC(=O)Nc2ccc3c(c2)nc(C)n3C)cc1	-69	-14	-116	-71	-91	3
C[C@@H]1CN([C@@H](C)CO)C(=O)c2cccc(NS(=O)(=O)c3ccccc3)c2O[C@H]1CN(C)C(=O)Nc1ccc(C(F)(F)F)cc1	3	·	·	-20	-5	·
CNC[C@@H]1Oc2ccc(NS(=O)(=O)c3ccc(C)cc3)cc2CC(=O)N([C@@H](C)CO)C[C@H]1C	-11	·	·	-9	1	·
Cc1ccc(S(=O)(=O)Nc2ccc3c(c2)C(=O)N([C@@H](C)CO)C[C@@H](C)[C@@H](CN(C)C(=O)Nc2cccc4ccccc24)OCCCC[C@H](C)O3)cc1	4	·	·	10	-1	·
Cc1ccc(S(=O)(=O)Nc2ccc3c(c2)C(=O)N([C@@H](C)CO)C[C@H](C)[C@@H](CN(C)C(=O)CCC(F)(F)F)OCCCC[C@@H](C)O3)cc1	7	·	·	-1	1	·
O=C(C[C@H]1CC[C@@H]2[C@H](COC[C@@H](O)CN2C(=O)Nc2ccccc2)O1)NC1Cc2ccccc2C1	-16	·	·	12	-11	·
O=C(C[n+]1cccc(CNC(=O)c2ccc(OC(F)F)cc2)c1)Nc1ccc(SC(F)F)cc1	-4	-5	-5	67*	·	-8
O=C1C=CCCN1C(=O)/C=C/c1cccc(C(F)(F)F)c1	·	·	·	19	62*	·
COC(=O)c1cnc(Oc2ccc(NC(=O)NC(=O)c3c(F)cccc3Cl)cc2)cc1C(F)(F)F	-1	-6	25	31	51*	-3
C[C@@H]1CN([C@H](C)CO)C(=O)c2cc(NS(=O)(=O)c3ccc(F)cc3)ccc2O[C@@H](C)CCCCO[C@@H]1CN(C)CC1CCCCC1	0	·	·	101*	-17	·
CCC(=O)N1c2ccc(S(=O)(=O)N3CCN(c4ccc([N+](=O)[O-])cc4)CC3)cc2CC1C (stereo unspecified)	1	-15	84	68*	16	-1
CO[C@H]1CN(C)C(=O)c2cc(NC(=O)c3ccccc3)ccc2OC[C@@H](C)NC[C@H]1C	-7	·	·	-4	7	·
Cn1ccnc1SCc1nc2c(cnn2-c2ccccc2)c(=O)[nH]1	2	-4	-22	140*	2	2
COc1ccc(C(=O)Nc2ccccc2C(=O)N/N=C/c2cccc3ccccc23)cc1	·	-6	-18	·	·	-88*
CO[C@@H]1CN(C)C(=O)c2ccc(NS(C)(=O)=O)cc2OC[C@@H](C)N(Cc2ccccn2)C[C@H]1C	-17	·	·	-17	-2	·
S=c1nc[nH]c2nc[nH]c12	-25	-7	42	75*!	36	-23
O=C(Nc1cccc(C(=O)O)c1)Nc1ccccc1Cl	70*	2	10	44	?	-6
COc1ccccc1Nc1nc(NCc2ccco2)c2ccccc2n1	·	4	16	-14	1	-12
C[C@H](CO)N1C[C@H](C)[C@H](CN(C)C(=O)Nc2ccc(C(F)(F)F)cc2)Oc2ccc(NC(=O)Nc3ccc4c(c3)OCO4)cc2C1=O	10	·	·	49	-65	·
CCCCCn1c2c(c(=N)c3ccccc31)CCC2	14	-54	68	67*	22	17
COC(=O)[C@H]1[C@H](CO)[C@H]2Cn3c(ccc(-c4ccc(OC)cc4)c3=O)[C@H]2N1C	0	·	·	·	-5	·
N#Cc1ccc(-c2ccc(C3[C@@H]4CN(C(=O)C5CCC5)C[C@H]3N4)cc2)cc1 (stereo partly specified)	70*!	·	·	·	-4	·
Cc1cc2cc3c(cc2nc1SCC(=O)N1CCCC1)OCCO3	4	3	-13	-7	-1	1
SMILES	LGR2 antag	CF NFkB block	Shn3 inh set2	PAX8 reporter	EWS-Fli block	KKLEB cytotox
C[C@@H]1CN([C@H](C)CO)C(=O)c2cc(N(C)C)ccc2O[C@@H](C)CCCCO[C@H]1CN(C)C(=O)Nc1cccc2ccccc12	·	·	·	52	19	·
CC(=O)OCCCNc1cc(Sc2ccc(C)cc2)c2nonc2c1[N+](=O)[O-]	51*	30	95*	5	·	4
O=C(Nc1ccc(Cl)c(Cl)c1)N[C@@H]1CC[C@H](CCNC(=O)c2ccc(F)cc2)O[C@H]1CO	-6	·	·	4	-11	·
CCc1ccc(S(=O)(=O)/N=C2\C=C(Nc3ccc(O)cc3)C(=O)c3ccccc32)cc1	·	99*	95*	·	·	-88*
COc1ccccc1Nc1nc(-c2sc(NC(=O)c3ccco3)nc2C)cs1	0	32	13	37	18	-3
O=C(O)CNC(=O)C(c1ccccc1)c1ccccc1	-2	9	-23	2	2	2
COc1ccccc1C#Cc1ccc2c(c1)O[C@H](CN(C)Cc1cccnc1)[C@H](C)CN([C@H](C)CO)S2(=O)=O	34	·	·	90*	27	·
Cc1cccc(N2CCN(C(=O)c3c(-c4ccccc4Cl)noc3C)CC2)c1C	9	35	14	34	53*	-31
COC(=O)C[C@@H]1CC[C@H]2[C@H](COc3ccc(NC(=O)Nc4cccc(Cl)c4)cc3C(=O)N2C)O1	16	·	·	14	?	·
O=c1c(Br)ccc(Br)cc1Br	19	91*	97*	118*	37	-94*
COc1ccccc1-c1cc(-c2ccccc2)nc(SC(C(N)=O)c2ccccc2)c1C#N (stereo unspecified)	·	60*	38	·	·	-72*
CN1C(=O)c2cccc(NCCCN3C(=O)c4ccccc4C3=O)c2C1=O	8	-3	-7	·	11	-11
C[C@H](CO)N1C[C@H](C)[C@H](CN(C)Cc2ccc(Cl)c(Cl)c2)OCCCC[C@H](C)Oc2ccc(NS(=O)(=O)c3ccc(F)cc3)cc2C1=O	13	·	·	97*	-5	·
COc1ccc(Br)cc1S(=O)(=O)NNC(=O)c1c(C)nc2ccccn12	-20	-9	12	11	7	7
Cc1ccc(-c2nn3c(C)nnc3c3ccccc23)cc1S(=O)(=O)NC(C)c1ccccc1 (stereo unspecified)	·	-86	14	·	·	-63*
C[C@@H]1CN([C@@H](C)CO)C(=O)Cc2cc(NC(=O)C3CC3)ccc2O[C@@H]1CN(C)Cc1ccncc1	2	·	·	7	-1	·
O=C(Nc1cccc(Cl)c1)Nc1cccc(C(=O)O)c1	?	2	22	14	55*	-13
